This is a sample that favours compounds with a hit; in the whole collection about 1.3% have one here.
NCOA2 inhibitor = inhibits human steroid receptor coactivator 2. Q15596. HEK293 GAL4-SRC2 luciferase reporter, luminescence. inhibition, % at 9 µM. 370,000 compounds, 0.17% hits;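 active means inhibition above the mean inhibition of all tested compounds plus 3 SD, set per campaign, cut at about 52% in these data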;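 further: 0% = DMSO treated cells and 100% = cells given Gossypol at 36 µM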
SRC3 inh = inhibits human SRC3 coactivator; Q9Y6Q9; HEK293 GAL4-SRC3 luciferase reporter, luminescence; inhibition, % at 3.6 µM; 360,000 compounds, 0.17% hits;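 active means inhibition above a per-campaign cutoff, the mean of all compounds plus 3 SD, cut at about 60% in these data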;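 further: 0% = DMSO-treated cells and 100% = gossypol-treated cells at 36 µM; higher means less SRC3-driven luciferase light from the GAL4 reporter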
NR5A2 inv ag = NR5A2 inverse agonism in reporter assay | O00482 | HEK293T StAR-luciferase reporter, LRH-1 transfected, 24 h | inhibition, % at 3.6 µM | 360,000 compounds, 0.13% hits | AID 602396;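 active means inhibition above the mean inhibition of all tested compounds plus 3 SD, cut at about 73% in these data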;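 further: 0% = DMSO wells and 100% = reporter-only cells lacking LRH-1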
SRC1 inh = human NCOA1 inhibition; inhibition, % at 3.6 µM; 360,000 compounds, 0.12% hits; AID 588354; HEK293 GAL4-SRC1 luciferase reporter, luminescence; Q15788;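 active means inhibition above the campaign mean plus 3 SD, with each screening campaign given its own cutoff, cut at about 60% in these data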;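 further: 0% = DMSO treated cells and 100% = gossypol at 36 µM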
Gli-Sufu antag = blocks Gli-Sufu signaling in a luciferase reporter; Sufu-KO-LIGHT fibroblasts, Gli luciferase reporter luminescence; inhibition, % at 5 µM; 340,000 compounds, 0.74% hits;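 active means inhibition above about 55%, limit read from the data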;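 further: 0% = DMSO-treated cells and 100% = wells with medium but no cells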
NR2F2 inh = NR2F2 (human) inhibition, primary screen; P24468; HEK293T NGFI-A luciferase reporter, luminescence; inhibition, % at 8.6 µM; 370,000 compounds, 0.7% hits; AID 686940;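 active means inhibition above a per-plate cutoff, mean inhibition of test wells between control levels plus 3 SD, cut at about 38% in these data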;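 further: cells cotransfected with COUP-TFII expression vector driving the NGFI-A reporter; 0% = median of COUP-TF2 test wells and 100% = reporter-only cells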
Target sequence (P24468 whole entry, looked up): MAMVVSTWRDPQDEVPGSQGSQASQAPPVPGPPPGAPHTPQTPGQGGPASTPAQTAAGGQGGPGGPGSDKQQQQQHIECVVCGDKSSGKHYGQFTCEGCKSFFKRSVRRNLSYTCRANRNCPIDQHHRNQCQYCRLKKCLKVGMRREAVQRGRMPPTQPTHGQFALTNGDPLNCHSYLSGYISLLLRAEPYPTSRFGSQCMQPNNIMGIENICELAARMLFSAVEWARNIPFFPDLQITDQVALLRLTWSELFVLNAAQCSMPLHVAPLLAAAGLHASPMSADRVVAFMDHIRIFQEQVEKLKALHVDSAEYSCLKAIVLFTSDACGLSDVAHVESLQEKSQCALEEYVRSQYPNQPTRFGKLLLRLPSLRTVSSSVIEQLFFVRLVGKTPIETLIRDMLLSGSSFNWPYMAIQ
Gli antag conf = Gli-SUFU antagonism confirmation, single concentration; 2,500 compounds, 40% hits; inhibition, % at 5 µM; Sufu-KO-LIGHT cells, Gli luciferase reporter, luminescence; shares compounds with Gli-Sufu antag;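 active means mean inhibition at 5 µM reaching about 45%, limit read from the data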;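 further: plate controls were DMSO-treated cells for no effect and wells lacking cells for full effect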
Gli cytotox = counter-screen for Gli-SUFU antagonists: cytotoxicity; shares compounds with Gli-Sufu antag; Sufu-KO-LIGHT cells cytotoxicity, ATP luminescence; cytotoxicity, % at 5 µM; 2,500 compounds, 32% hits; AID 651994;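 active means mean cytotoxicity at 5 µM above about 25%, limit read from the data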;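 further: cells exposed to compound overnight for roughly 16 to 18 hours; plate controls were DMSO wells with cells for no effect and medium without cells for full effect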
Wnt3a counter = Wnt3a reporter inhibition counter-screen | AID 651995 | 2,500 compounds, 20% hits | shares compounds with Gli-Sufu antag | Wnt-LIGHT cells, Wnt3a-driven luciferase reporter, luminescence | inhibition, % at 6.25 µM;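 active means mean inhibition above about 25%, limit read from the data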
Active calls of the source: *; · = no result given.

SMILES | NCOA2 inhibitor | SRC3 inh | NR5A2 inv ag | SRC1 inh | Gli-Sufu antag | NR2F2 inh | Gli antag conf | Gli cytotox | Wnt3a counter
Cc1csc(N2CCCC2c2nc3cc(Cl)c(N4CCCCC4)cc3n2CCOCCO)n1 (stereo not drawn) | -6 | -8 | 10 | -5 | 9 | 8 | · | · | ·
COC(=O)[C@]12C[C@H](CC(=O)N3CCSCC3)C(=O)N(Cc3ccccc3)C1=C[C@H](COCc1ccccc1)O[C@@H]2C | -6 | · | · | · | · | 0 | · | · | ·
COc1ccc(C2(O)CN(c3ccc(C)cc3)C3=[N+]2CCCC3)cc1 (stereo not drawn) | -16 | 7 | 6 | 13 | 54 | -2 | 55* | 33* | 0
O=C(COc1ccc([N+](=O)[O-])cc1)NNC(=O)Nc1ccc([N+](=O)[O-])cc1 | -25 | 5 | 7 | -3 | 98* | -8 | -1 | -10 | -2
CCCN(CCC)CCCNC(=O)c1cc2cc3ccc(OC)cc3nc2o1 | -5 | -5 | -13 | -23 | -6 | -3 | · | · | ·
c1cncc(C(c2nnnn2C2CCCCC2)N2CCN3CCCC3C2)c1 (stereo not drawn) | 0 | 7 | 14 | 7 | 52 | 3 | 22 | 7 | 9
Clc1ccc(-c2nnc3n2N=C(c2ccc(-c4ccccc4)cc2)CS3)c(Cl)c1 | 19 | · | · | · | · | 15 | · | · | ·
Cc1cc(C(=O)NCc2ccccc2)no1 | -44 | -3 | 4 | -6 | 89* | 3 | 23 | 19 | -9
CS(=O)(=O)Cc1ccc(C(=O)NCC2(N3CCCCC3)CCCCC2)cc1 | -14 | 10 | -64 | -12 | 52 | 4 | 29 | 17 | 0
CC(=O)Nc1ccc(Nc2ncnc3c2cnn3-c2ccccc2)cc1 | -38 | -51 | -85 | -41 | -44 | -10 | · | · | ·
O=C(Nc1cccc(C(F)(F)F)c1)C1CCN(S(=O)(=O)c2ccc(N3CCCC3=O)cc2)CC1 | -3 | 7 | -9 | 10 | 53 | 27 | 58* | 24 | -9
Cc1ccc(C2C(C#N)=C(N)N(c3cccnc3)C3=C2C(=O)CCC3)s1 (stereo not drawn) | -66 | 1 | -24 | -41 | 60* | 2 | 29 | 3 | -4
COc1ccc(NC(=O)c2cccc(S(=O)(=O)N3CCN(c4ccccc4)CC3)c2)c(OC)c1 | -2 | -9 | -3 | -2 | -4 | 14 | · | · | ·
O=C(Cn1cc(C(=O)c2ccco2)c2ccccc21)Nc1ccccc1F | 6 | 8 | -5 | 19 | 60* | -2 | 73* | 25 | 13
COC(=O)[C@]12C[C@H](CC(=O)NCCc3ccccc3OC)C(=O)N(Cc3ccc4c(c3)OCO4)C1=C[C@H](C(C)C)O[C@@H]2C1CC1 | 13 | · | · | · | · | 0 | · | · | ·
CCOc1ccc(-c2nnn(CC(=O)NCc3ccco3)n2)cc1 | -21 | -14 | -23 | -39 | 32 | -12 | · | · | ·
NC(Cc1ccc(Cl)cc1)c1csc(NC(=O)NCCc2ccccc2)n1 (stereo not drawn) | 3 | -13 | -14 | 15 | · | -9 | · | · | ·
CN(C(=O)COC(=O)/C=C/c1ccc2ccccc2n1)C1CCS(=O)(=O)C1 (stereo not drawn) | 20 | 11 | -6 | -23 | 6 | 0 | · | · | ·
O=C(CSc1nc2c([nH]c3ccccc32)c(=O)n1-c1ccccc1)N1CCOCC1 | -20 | 0 | 0 | 0 | 8 | 4 | · | · | ·
COc1cccc(CNc2nc3cc(-c4cccc(OC)c4)sc3c(=O)n2C)c1 | -2 | -34 | 1 | -8 | · | 10 | · | · | ·
N=c1n(Cc2ccc(Cl)cc2)c2ccccc2n1CC(O)COc1ccccc1 (stereo not drawn) | -6 | -7 | 7 | -42 | 53 | 5 | · | · | ·
CCc1c2c3n4c1CCC[C@@H]4C[C@@H]3O[Si](C(C)C)(C(C)C)OC(C)C2=O (stereo partly drawn) | · | · | · | · | · | -7 | · | · | ·
COc1ccc(CC(=O)NNC(=O)CCC(=O)Nc2cc(C)ccc2C)cc1 | 8 | 13 | 5 | 1 | 82* | 6 | 11 | 15 | -1
Cc1ccc(C(=O)N2CCCC(N(C)Cc3ccccc3)C2)s1 (stereo not drawn) | -10 | 18 | -13 | 5 | 95* | 5 | 23 | -3 | -29
Cc1ccc(/C=N/Nc2cn[nH]c(=O)n2)o1 | -59 | -54 | -58 | -76 | -9 | -46 | · | · | ·
SMILES | NCOA2 inhibitor | SRC3 inh | NR5A2 inv ag | SRC1 inh | Gli-Sufu antag | NR2F2 inh | Gli antag conf | Gli cytotox | Wnt3a counter
COc1ccc(S(=O)(=O)NCC2CCCN(Cc3ccccc3Cl)C2)cc1 (stereo not drawn) | -12 | -5 | 6 | -9 | 12 | 1 | · | · | ·
COCCCN1C(=O)[C@H](CC(=O)NCc2cccc(C(F)(F)F)c2)[C@]2(C(=O)OC)CCCCC=C12 | 11 | · | · | · | · | 5 | · | · | ·
CCC(C(=O)Nc1ccccc1N1CCCC1)c1cccc(Cl)c1 (stereo not drawn) | 10 | · | · | · | · | -2 | · | · | ·
CCC(C)N(C(=O)c1oc(=O)c2ccccc2c1-c1ccc(C)cc1)C(C)CC (stereo not drawn) | 27 | · | · | · | · | 18 | · | · | ·
O=C(Nc1ccc(N2C(=O)CC3(CCCCC3)C2=O)c(Cl)c1)c1ccccn1 | · | · | · | · | · | -11 | · | · | ·
Cc1ccc(-c2noc(CCCC(=O)NCC3CCCO3)n2)cc1 (stereo not drawn) | 14 | 7 | 14 | -17 | 56* | 18 | 39 | 8 | 5
Cc1ccc(Cn2cc(CN3[C@@H](Cc4ccccc4)COc4cc(Br)ccc4S3(=O)=O)nn2)cc1 | 12 | · | · | · | · | 0 | · | · | ·
Cc1c(C(=O)Nc2ccncc2)sc2nc(-c3ccc(F)cc3)cn12 | -3 | -30 | -38 | -24 | 20 | 23 | · | · | ·
O=C(C1CCCCC1)N1CCN(c2ccnc3cc(Cl)ccc23)CC1 | 18 | 30 | -3 | 23 | 53 | 24 | 57* | 14 | -17
Cc1cccc(C)c1NC(=O)C1CCCN1S(=O)(=O)c1ccc(-c2ccc(=O)[nH]n2)s1 (stereo not drawn) | -3 | 18 | -29 | 1 | 51 | 14 | 13 | 5 | 35*
COc1ccc(CCNC(=O)c2cc3c(=O)n4ccccc4nc3n(CCN3CCOCC3)c2=N)cc1 | 7 | 6 | 28 | 22 | 66* | 10 | 21 | 5 | -46
CC(C)[C@@H](CO)N1Cc2nnn(Cc3ccccc3)c2-c2ccccc2S1(=O)=O | 3 | · | · | · | · | 0 | · | · | ·
O=C(O)c1ccc(O)c(O)c1 | 14 | 19 | -21 | -4 | 3 | -8 | · | · | ·
O=C(CCS(=O)(=O)c1ccccc1)Nc1ccccc1N1CCOCC1 | 1 | 14 | -7 | 7 | 66* | -4 | 9 | 11 | -13
CCOc1ccccc1NC(=O)CCn1ccnc1 | -36 | -19 | -10 | -4 | 58* | 8 | 15 | 19 | -6
CSc1nc2c(c(C(F)(F)F)n1)CC(C)CC2 (stereo not drawn) | 14 | -7 | 17 | -3 | 99* | 18 | 3 | 0 | -11
O=C(NCCc1ccccc1)C(c1cccs1)N(C(=O)c1csnn1)C1CC1 (stereo not drawn) | 20 | 6 | -15 | 19 | -8 | -4 | · | · | ·

Screens as filed in PubChem.
